# Bioassay records from PubChem BioAssay.
# T cruzi growth-1: T. cruzi proliferation inhibition | T. cruzi beta-gal in NIH3T3, GalScreen luminescence, 90 h | inhibition, % at 8.34 µM | 77,000 tested, 5.9% active;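 active means mean inhibition above about 93%, with at least 55% of replicates each passing it, limit read from the data, passing the limit was not always enough; inconclusive means only one of those two conditions holds; inactive means neither condition holds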
# C diff growth: blocks growth of Clostridium difficile; Clostridium difficile clinical isolate growth, OD600, 24 h; active compounds read low; AID 1259249; growth activity, negative = inhibition, % at 16 µg/mL (by protocol); 86,000 tested, 0.25% active;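 active means mean growth activity at or below -80% and every replicate also at or below -80%; inconclusive means mean at or below -80% but some replicate above -80%; inactive means mean growth activity above -80%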;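 further: 0% = DMSO wells and -100% = levofloxacin 16 µg/mL wells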
# Pf Dd2 inh: inhibitors of Plasmodium falciparum Dd2 growth; activity change, % at 10 µM; AID 1159554; 94,000 tested, 2.3% active; P. falciparum Dd2 growth, SYBR Green, 72 h; active compounds read low; in the data active means activity change below about -80%; inconclusive means no clear call, values can overlap the other calls
# T cruzi growth-2: Trypanosoma cruzi proliferation inhibition; T. cruzi beta-gal in NIH3T3, GalScreen luminescence, 90 h; 5,600 tested, 72% active; inhibition, % at 8.35 µM; shares compounds with T cruzi growth-1; AID 651739;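 active means mean replicate inhibition above about 95% and at least 55% of replicates individually reaching it, limit read from the data; inconclusive means only one of the two criteria is met; inactive means neither criterion is met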
# T cruzi growth-3: blocks T. cruzi growth in NIH3T3 host cells; T. cruzi beta-gal in NIH3T3, GalScreen luminescence, 90 h; AID 651740; shares compounds with T cruzi growth-1; 5,600 tested, 21% active; inhibition, % at 2.09 µM;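 active means mean inhibition above about 95%, with at least 55% of replicates also reaching it, limit read from the data; inconclusive means meets just one of the two conditions; inactive means meets neither condition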;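 further: plate controls were neutral control median for no effect and positive control median for full effect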
# NIH3T3 tox: kills mouse NIH/3T3 fibroblasts | cytotoxicity (signal decrease), % at 8.35 µM | 5,600 tested, 14% active | NIH/3T3 viability, CellTiter-Glo ATP luminescence, 90 h | shares compounds with T cruzi growth-1 | AID 651742;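 active means mean signal decrease across replicates above about 35% based on untreated-well scatter, with enough replicates individually passing, limit read from the data; inconclusive means no rule stated though some were filed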;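 further: 0% = median of neutral control wells and 100% = median of positive control wells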
# NIH3T3 tox 2: kills mouse NIH/3T3 fibroblasts; shares compounds with T cruzi growth-1; NIH/3T3 viability, CellTiter-Glo ATP luminescence, 90 h; inhibition, % at 24.9 µM; 5,600 tested, 56% active;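 active means mean loss of cell viability signal at or above a set limit, and enough replicates individually reaching it; inconclusive means meets only the mean limit or only the replicate share; inactive means meets neither condition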;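 further: 0% = median of neutral control wells and 100% = median of positive control wells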
# * marks the source's active call; other numbers are inactive results; ? = inconclusive; nt = no result shown. Only some compounds are listed: those with a hit (about 6.7% of all), similar ones and a draw of the others.
SMILES,T cruzi growth-1,C diff growth,Pf Dd2 inh,T cruzi growth-2,T cruzi growth-3,NIH3T3 tox,NIH3T3 tox 2
COc1ccccc1-c1ccc2c(c1)O[C@H](CN(C)S(=O)(=O)c1ccc(F)cc1)[C@H](C)CN([C@@H](C)CO)S2(=O)=O,99.4*,4.2,-47.0,95.0*,84.8,21.2,46.9*
O=C(NC1CCCC1)N1CCCCN2[C@@H](CO)[C@@H](c3ccc(-c4ccccc4)cc3)[C@@H]2C1,?,32.2,-15.0,98.4*,57.0,13.0,102.8*
CCC(=O)N1CC2(CCN(C(=O)Nc3ccc(F)cc3)CC2)c2c([nH]c3cc(OC)ccc23)[C@@H]1CO,nt,-4.3,-59.5,nt,nt,nt,nt
O=C(c1ccccc1)N1CC[C@@H]2[C@H](CO)Nc3ccc(-c4ccccc4F)cc3[C@@H]21,102.8*,58.2,4.7,107.6*,87.9,11.0,25.7*
CO[C@H]1CN(C)C(=O)c2ccc(NS(=O)(=O)c3cccc(Cl)c3)cc2OC[C@@H](C)NC[C@@H]1C,97.5*,nt,19.7,80.1,12.7,0.4,-14.8
CN1C(=O)c2cc(NC(=O)c3ccc(F)cc3)ccc2OC[C@H]2O[C@H](CC(=O)N3CCOCC3)CC[C@H]21,13.9,-5.1,-6.2,nt,nt,nt,nt
CO[C@@H]1CN(C)C(=O)c2cc(NC(=O)C3CC3)ccc2OC[C@H](C)N(Cc2cccc(F)c2)C[C@H]1C,98.9*,nt,-74.4,?,37.6,-2.3,-0.1
C[C@@H]1CN([C@H](C)CO)C(=O)Cc2cc(NC(=O)Cc3cn(C)c4ccccc34)ccc2O[C@H]1CN(C)Cc1ccc(C(F)(F)F)cc1,100.0*,10.7,-20.8,104.8*,63.2,?,71.2*
O=C(Nc1cccc(F)c1)N[C@H]1CC[C@H](CCNS(=O)(=O)c2cccc(Cl)c2)O[C@H]1CO,162.5*,nt,2.7,103.2*,30.2,-14.9,-0.9
C[C@@H]1CN([C@@H](C)CO)C(=O)c2cc(C#Cc3ccccn3)cnc2O[C@H]1CN(C)Cc1cccnc1,87.4,5.2,8.9,nt,nt,nt,nt
COc1ccccc1-c1ccc([C@H]2[C@@H](C#N)N(C(=O)C3CC3)[C@@H]2CO)cc1,102.7*,7.6,9.2,109.8*,45.0,3.2,34.8*
CCCN(C)C[C@H]1Oc2ncc(-c3cccc(C(=O)N(C)C)c3)cc2C(=O)N([C@H](C)CO)C[C@@H]1C,18.1,-5.7,-20.6,nt,nt,nt,nt
C[C@H](CO)N1C[C@H](C)[C@H](CN(C)C(=O)C2CCCCC2)Oc2ncc(C#CC(C)(C)O)cc2C1=O,-89.5,4.2,24.6,nt,nt,nt,nt
COc1ccccc1NC(=O)Nc1ccc2c(c1)C(=O)N(C)C[C@@H](OC)[C@H](C)CN(Cc1ccccc1Cl)[C@H](C)CO2,108.7*,0.4,-66.6,107.7*,113.1*,10.1,7.9
COc1ccccc1C#Cc1cnc2c(c1)C(=O)N([C@@H](C)CO)C[C@@H](C)[C@@H](CN(C)C(=O)CC1CC1)O2,59.2,4.2,-39.3,nt,nt,nt,nt
C[C@@H]1CCCCO[C@H](CN(C)Cc2ccccc2)[C@@H](C)CN([C@@H](C)CO)C(=O)c2cc(NS(=O)(=O)c3ccccc3)ccc2O1,-68.0,nt,-40.6,nt,nt,nt,nt
C[C@@H]1CCCCO[C@@H](CN(C)C(=O)Nc2cccc3ccccc23)[C@@H](C)CN([C@H](C)CO)C(=O)c2cc(NS(=O)(=O)c3ccccc3)ccc2O1,nt,nt,-40.2,nt,nt,nt,nt
CC=Cc1ccc2n(c1=O)C[C@@H]1[C@@H](CO)[C@H](C(=O)NCCC)[C@H]2N1C(=O)c1ccccc1F (mixture of isomers),100.1*,-1.7,-13.7,-3.9,10.9,-10.3,4.5
Cc1noc(C)c1S(=O)(=O)N(C)C[C@H]1OCCCC[C@@H](C)Oc2ccc(NC(=O)Nc3ccccc3)cc2C(=O)N([C@H](C)CO)C[C@@H]1C,nt,2.7,-20.4,nt,nt,nt,nt
C[C@@H]1CCCCO[C@H](CN(C)Cc2ccncc2)[C@@H](C)CN([C@@H](C)CO)C(=O)c2cc(NC(=O)NC3CCCCC3)ccc2O1,48.5,-2.1,-30.7,nt,nt,nt,nt
CCCC(=O)Nc1ccc2c(c1)C(=O)N(C)[C@@H]1CC[C@@H](CC(=O)NCC3CCCCC3)O[C@H]1CO2,-1.2,-3.4,-13.5,nt,nt,nt,nt
O=C(C[C@@H]1C[C@H]2c3cc(NS(=O)(=O)c4ccc(F)cc4)ccc3O[C@H]2[C@H](CO)O1)N1CCc2ccccc2C1,?,-6.5,-78.5,83.2,26.7,18.1,20.1
COc1ccc(S(=O)(=O)Nc2ccc3c(c2)C(=O)N([C@@H](C)CO)C[C@@H](C)[C@@H](CN(C)S(=O)(=O)c2ccc(C)cc2)OCCCC[C@@H](C)O3)cc1,nt,nt,-53.1,nt,nt,nt,nt
CCCNC(=O)N1[C@H](C#N)[C@@H](c2ccc(-c3cccnc3)cc2)[C@@H]1CO,55.8,0.6,-5.0,nt,nt,nt,nt
Cc1ccc(S(=O)(=O)Nc2ccc3c(c2)C(=O)N([C@@H](C)CO)C[C@H](C)[C@H](CN(C)S(=O)(=O)c2c(C)noc2C)O3)cc1,10.1,-1.5,-47.8,nt,nt,nt,nt
SMILES,T cruzi growth-1,C diff growth,Pf Dd2 inh,T cruzi growth-2,T cruzi growth-3,NIH3T3 tox,NIH3T3 tox 2
COc1cccc(C#Cc2ccc([C@H]3[C@H]4CN(C(=O)Cc5cccnc5)CC(=O)N4[C@H]3CO)cc2)c1,nt,4.1,-32.2,nt,nt,nt,nt
COc1cccc(S(=O)(=O)N(C)C[C@@H]2OCc3cn(nn3)CCCC(=O)N([C@@H](C)CO)C[C@@H]2C)c1,-109.8,-0.7,-7.8,nt,nt,nt,nt
CC(C)CC#Cc1ccc2c(c1)O[C@H](CN(C)S(=O)(=O)c1ccc(F)cc1)[C@H](C)CN([C@@H](C)CO)S2(=O)=O,nt,9.3,-76.9,nt,nt,nt,nt
C[C@H](O)C#Cc1cnc2c(c1)C(=O)N([C@H](C)CO)C[C@H](C)[C@@H](CN(C)CC1CCCCC1)O2,7.6,-1.5,21.1,nt,nt,nt,nt
C/C=C/c1ccc([C@@H]2[C@H](CO)N3CCCCN(C(=O)Nc4ccc(F)cc4)C[C@@H]23)cc1,58.7,55.6,3.0,nt,nt,nt,nt
CCCC(=O)N1CC2(CCN(C(=O)NC(C)C)CC2)c2c(n(C)c3cc(OC)ccc23)[C@@H]1CO,nt,nt,28.9,nt,nt,nt,nt
C/C=C/c1cnc2c(c1)C(=O)N([C@H](C)CO)C[C@H](C)[C@@H](CN(C)Cc1ccc(F)cc1)O2,46.2,0.4,-36.7,nt,nt,nt,nt
CC(C)CC#Cc1ccc2c(c1)O[C@H](CN(C)S(=O)(=O)c1cccc(F)c1)[C@@H](C)CN([C@H](C)CO)S2(=O)=O,118.5*,6.8,-62.6,100.6*,106.8*,32.3,60.8*
CCC(=O)NC[C@H]1[C@@H](c2ccc(C3=CCCC3)cc2)[C@H](CO)N1C(C)=O,101.2*,15.3,-1.4,34.7,74.7,9.4,25.6
COc1ccc2c3c(n(C)c2c1)[C@@H](CO)N(C(=O)Nc1ccc(F)cc1)CC31CCN(C(=O)CC2CC2)CC1,nt,30.9,-63.1,nt,nt,nt,nt
Cc1nn(C)cc1NC(=O)C[C@H]1CC[C@@H]2[C@@H](COc3ccc(NC(=O)C4CCC4)cc3C(=O)N2C)O1,-21.9,1.2,5.8,nt,nt,nt,nt
CCC(=O)Nc1ccc2c(c1)OC[C@H](C)N(Cc1cccc(F)c1)C[C@H](C)[C@@H](OC)CN(C)C2=O,53.7,nt,-21.7,nt,nt,nt,nt
